# Test results: PubChem BioAssay AID618 (Sanford-Burnham Center for Chemical Genomics, 2007)
# Among all 87,000 compounds or so, about 540 (0.62%) were called active. The sample holds actives, similar compounds and a random draw of the others, so the mix is not that of the screen. The rule behind the calls is not given here. Measured potencies and affinities stand elsewhere.
# Assay: MT1-MMP gene expression reporter suppression – cell-based, luciferase reporter, luminescence (AID 618);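 note: actives suppress MT1-MMP promoter-driven transcription so potencies describe inhibitors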
# Settings: MT1-MMP promoter luciferase reporter cells
row,Structure (SMILES),outcome
1,Cc1cccc(-n2ncc3c(N4CCC5(CC4)OCCO5)ncnc32)c1,inactive
2,O=C(O)c1ccccc1NC(=O)C1CCCO1 (stereo not given),inactive
3,Nc1nonc1/C(=N/O)N1CCN(CCO)CC1,inactive
4,Cc1cnc(NC(=O)c2cc3c(s2)CCCC3)s1,inactive
5,C=CCn1c(SCc2c(C)noc2C)nc2cc(C(=O)O)ccc2c1=O,inactive
6,CC(C)(C)c1ccc(C(O)CCCN2CCC(C(O)(c3ccccc3)c3ccccc3)CC2)cc1 (stereo not given),active
7,Clc1ccc2c(c1)C1OCCC1C(c1ccco1)N2 (stereo not given),inactive
8,CCOC(=O)c1cc(C)n(CCc2ccccc2)c1C,inactive
9,Cc1cc(C)n(C(=O)c2nn(C)c(C)c2[N+](=O)[O-])n1,inactive
10,C=CCOC(=O)c1[nH]c2c(c1C)C(=O)CC(c1ccco1)C2 (stereo not given),active
11,CCOC(=O)c1[nH]c(C)c(C(=O)Nc2ccccc2C)c1C,active
12,Cc1ccc(NC(=O)c2c(C)nc(Nc3nc4ccccc4o3)nc2C)cc1,inactive
13,CCCCC(CC)CNC(=O)C1CCCN(S(=O)(=O)c2cnc[nH]2)C1 (stereo not given),inactive
14,O=C(O)c1cc(/C=N\O)ccc1OCc1ccccc1,inactive
15,COC(=O)[C@@H]1C[C@@]2(O)[C@H](O)[C@H](O)[C@H](O)C[C@H]2N1Cc1c(F)cccc1Cl,inactive
16,COc1ccc(-c2cc3nc(C)cc(NCCO)n3n2)cc1,inactive
17,Cc1ccc2c(c1)c1c3n2CCN(C(=O)CN2CCN(C)CC2)C3CCC1 (stereo not given),inactive
18,CN(C)c1ccc(NC(=O)CN2CCN(CC(=O)Nc3ccc(F)cc3)CC2)cc1,inactive
19,O=C(Cn1cnc2ccccc2c1=O)OCC(=O)c1ccc2c(c1)OCCO2,inactive
20,Cc1ccc(CNCc2cc3c(C(C)(C)C)nn(-c4ccccc4)c3[nH]c2=O)cc1,inactive
21,COCCOC(=O)c1[nH]c2c(c1C)C(=O)CC(c1cc(OC)ccc1OC)C2 (stereo not given),inactive
22,O=S(=O)(Nc1cccc2c1ccc1cccn12)c1cccs1,inactive
23,O=C(Nc1ccc(N2CCCCC2)cc1)c1cccnc1,inactive

row,Structure (SMILES),outcome
1,c1ccc(Sc2ncnc3c2oc2ccccc23)cc1,inactive
2,COC(=O)C(C)Oc1ccc(=O)[nH]n1 (stereo not given),inactive
3,COc1ccc(-c2cn3c(C)c(C(=O)N4CCc5ccccc5C4)sc3n2)cc1,inactive
4,CCCOC(=O)c1[nH]c2c(c1C)C(=O)CC(c1cccs1)C2 (stereo not given),active
5,CN1CC=C2C(C#N)=C(N)C(C#N)(C#N)[C@H](c3ccoc3)[C@H]2C1,inactive
6,COCCn1nnnc1C(c1ccc(OC)cc1OC)N1CCN(c2ccccc2F)CC1 (stereo not given),inactive
7,CNCc1ccc(OCc2ccccc2)c(OC)c1,inactive
8,Cn1cccc1C(=O)OCc1csc(-c2ccccc2)n1,inactive
9,COCCNC(=O)CNS(=O)(=O)c1ccc2nc(C)sc2c1,inactive
10,Cc1nn2c(CN(C(=O)c3ccco3)c3ccccc3)nnc2c2ccccc12,inactive
11,COc1cccc(C(=O)Nc2ccc(NC(C)=O)cn2)c1,inactive
12,Cc1csc(NC(=O)CSc2nnc(-c3ccoc3C)o2)n1,inactive
13,Cc1ccc(S(=O)(=O)N2CCN(C(=O)N3CCOCC3)C2c2ccc(N(C)C)cc2)cc1 (stereo not given),inactive
14,COc1cccc(NC(=O)CCN2C(=O)c3ccccc3S2(=O)=O)c1,inactive
15,Cc1ccc(-c2nn3c(C)nnc3s2)cc1NC(=O)C(C)C,inactive
16,CC(C)C(=O)Nc1ccc2oc(-c3cc(F)c(F)cc3Cl)nc2c1,inactive
17,COCCCNC(=O)Cn1nnc(-c2ccccc2NC(=O)c2ccccc2F)n1,inactive
18,CCCC(=O)N1CC(=O)Nc2ccc(F)cc2C1c1ccccc1 (stereo not given),inactive
19,CCOC(=O)C1CCCN(c2ncnc3c2[nH]c2cccc(OC)c23)C1 (stereo not given),inactive
20,CN(C)CCNS(=O)(=O)c1ccc(Cl)cc1,inactive
21,O=C(O)c1ccc(COc2ccccc2Cl)cc1,inactive
22,O=C(CNC(=O)c1ccco1)NCC(=O)OCc1cccc(Cl)c1,inactive
23,COc1ccc2c(=O)c(-c3nc(C)cs3)coc2c1,active

row,Structure (SMILES),outcome
1,CO/N=C/C(=N\Nc1ccc(OC)cc1)C(=O)c1ccc(OC)cc1,inactive
2,C=CCn1c(SCC(=O)c2ccccc2)nnc1-c1cc2ccccc2o1,inactive
3,COC(=O)c1sc(NC(=O)c2ccc(OC)cc2OC)nc1C,active
4,COc1ccc(C2=NOC(C(=O)NCc3cccs3)C2)cc1OC (stereo not given),active
5,Cc1nc(SCc2cccc(Oc3ccccc3)c2)n[nH]1,inactive
6,Nc1ccc2nc(-c3ccc(N)c(Cl)c3)[nH]c2c1,inactive
7,Cc1ccc(-c2nc3cc(NC(=O)C(C)C)ccc3o2)cc1C,inactive
8,COCCn1c(=S)[nH]c2cc(C(=O)NCC3CCCO3)ccc2c1=O (stereo not given),inactive
9,COc1ccc(-c2noc(-c3cccc(Cl)c3)n2)cc1OC,inactive
10,Clc1ccc(-c2nnc(SCc3ccon3)o2)c(Cl)c1,active
11,COc1ccc(OC)c(NC(=O)Cc2coc3cc(C)cc(C)c23)c1,inactive
12,COc1ccc(NC(=O)/C(Cl)=C(/Cl)S(=O)(=O)Cc2ccccc2)cn1,active
13,CC(=O)Nc1ccc(NC(=O)C2CCCN(c3ncccn3)C2)cc1 (stereo not given),inactive
14,O=C(CSC1=NCCS1)N1CCOCC1,inactive
15,O=C(Nc1ccccc1)N1CCc2ccccc21,inactive
16,O=C(c1ccco1)N1CCN(C(=O)N2c3ccccc3Sc3ccccc32)CC1,active
17,Cn1c(=O)c2c(nc(NCc3cccnc3)n2Cc2cccc(C(F)(F)F)c2)n(C)c1=O,inactive
18,COc1ccccc1NC(=O)c1ccc(COc2ccccc2OC)o1,inactive
19,Cc1nc2ccccc2n1-c1nc(-c2ccco2)cc(C(F)(F)F)n1,active
20,CC(C)COc1ccc(-c2nnc(-c3ccco3)o2)cc1,inactive
21,Cc1nc2ncnn2c(Nc2ccc3c(c2)OCO3)c1Cc1ccccc1,inactive
22,CCCOc1ccc(C(CC(=O)O)NC(=O)C23CC4CC(CC(C4)C2)C3)cc1 (stereo not given),inactive
23,CCOCCCNC(=O)c1ccc2c(c1)OCO2,inactive

row,Structure (SMILES),outcome
1,Cc1nc2ccc3nc(NC(=O)c4ccc5c(c4)OCCO5)sc3c2s1,inactive
2,O=C(CCS(=O)(=O)c1cccs1)N1CCCC1,inactive
3,C/C=C/COC(=O)c1[nH]c2c(c1C)C(=O)CC(c1ccc(N(C)C)cc1)C2 (stereo not given),inactive
4,O=C(NCc1ccc2c(c1)OCO2)c1ccccn1,inactive
5,COc1cc(NC(=O)CSc2ncnc3c2cnn3Cc2ccccc2)cc(OC)c1,inactive
6,COc1ccc(C(=O)N2CCN(c3cccc(Cl)c3)CC2)c(OC)c1,inactive
7,O=C(/C=C/Nc1ccc(F)cc1)c1ccco1,inactive
8,COc1ccc2nc(NC(=O)c3cc(C)oc3C)sc2c1,inactive
9,CCOCCCNC(=O)c1ccc(OC)cc1,inactive
10,CCOC(=O)c1[nH]c(C)c(C(=O)N2CCc3ccccc32)c1C,active
11,Cc1cccc(C2N(c3ccc(F)cc3)C(=O)C3CCCN32)c1 (stereo not given),inactive
12,O=C(Nc1ccc(N2CCOCC2)c(Cl)c1)c1ccco1,inactive
13,CCOC(=O)C(NC(=O)CC(C)C)(Nc1cc(C)on1)C(F)(F)F (stereo not given),inactive
14,CCOC(=O)N1CCC(NC(=O)C2CCN(S(=O)(=O)N3CCC(C)CC3)CC2)CC1,inactive
15,CCC(C)OC(=O)c1[nH]c2c(c1C)C(=O)CC(c1ccc(N(C)C)cc1)C2 (stereo not given),inactive
16,O=c1[nH]c(=O)n([C@H]2C[C@H](O)[C@@H](CO)O2)cc1C(F)(F)F,inactive
17,COc1cc(SC)ccc1C(=O)Nc1ccccc1,inactive
18,COc1ccc(S(=O)(=O)n2c(CCN3CCOCC3)nc3ccccc32)cc1,inactive
19,CN(C(=O)c1ccno1)c1nnc(-c2cnccn2)s1,inactive
20,Cc1ccc(NC(=O)c2cc(C)on2)cc1,inactive
21,COc1ccc(C2C(=O)c3ccccc3C2=O)c(OC)c1,inactive
22,CCOc1cc(/C=N/n2cnnc2)ccc1O,inactive
23,COc1ccc(-c2nnn(CCC(=O)O)n2)cc1,inactive

row,Structure (SMILES),outcome
1,COC(=O)CSc1nnc(-c2ccncc2)o1,inactive
2,CC1CCCc2sc3nc(N4CCN(CCO)CC4)n4ncnc4c3c21 (stereo not given),inactive
3,Nc1ccc(-c2cnc(-c3ccc(N)cc3)nc2)cc1,inactive
4,CSc1nc2sc3c(c2c(=O)n1C)CCC(C)C3 (stereo not given),inactive
5,CC(=O)C1=C(O)C(=O)N(Cc2ccccc2)C1c1cccs1 (stereo not given),inactive
6,COC(=O)c1sc(NC(=O)c2ccoc2C)nc1C,inactive
7,Cc1ccc(C2CC(c3ccco3)n3nc(N)nc3N2)cc1 (stereo not given),inactive
8,CC(=O)Nc1c(O)nc(SCC(=O)Nc2sc3c(c2C#N)CCCCCC3)[nH]c1=O,inactive
9,O=C(O)c1cccc(COc2ccc(CO)cc2Cl)c1,active
10,O=[N+]([O-])/C(C(Cl)=C(Cl)Cl)=C(\Nc1ccc(F)cc1)n1cncn1,inactive
11,CC(=O)c1cccc(NC(=O)N2CCCC2C(=O)NCc2ccc(F)cc2)c1 (stereo not given),inactive
12,COc1ccc(-c2nsc3c(N4CCCC4)ncnc23)cc1,active
13,COc1ccccc1C(=O)Nc1ccc2c(c1)OCCO2,inactive
14,COc1ccc(S(=O)(=O)NCC(c2cccnc2)N2CCN(C)CC2)cc1C (stereo not given),inactive
15,NS(=O)(=O)c1ccc(NS(=O)(=O)c2cccs2)cc1,inactive
16,COc1cccc(N2CCN(c3ncnc4c3[nH]c3ccccc34)CC2C)c1 (stereo not given),inactive
17,COc1ccc(-c2nc3ccccc3s2)cc1O,active
18,Cc1ccc(C(=O)N(c2ccccn2)C(C)c2ccco2)cc1 (stereo not given),inactive
19,CN(C)c1nc(SCc2ccccc2)nc(N2CCOCC2)n1,inactive
20,COc1ccc(NC(=O)c2cc(CN3C(=O)c4ccccc4C3=O)ccc2OC)cn1,inactive
21,Cc1c(C(=O)OCc2ccccc2)[nH]c2c1C(=O)CC(c1ccco1)C2 (stereo not given),active
22,COc1cc(C)c(Cl)cc1S(=O)(=O)n1cnc(C)c1,inactive
23,COc1ccc(-c2nsc3c(N4CCN(S(=O)(=O)c5ccccc5)CC4)ncnc23)cc1,inactive
